Bioassay records: PubChem, National Center for Advancing Translational Sciences (NCATS)
The list is not random: actives were taken first. Their share in the collection is about 3.4%.
Sm TGR inh = S. mansoni TGR enzyme inhibition; purified TGR, DTNB reduction, TNB absorbance 405 nm; Q962Y6; hit rate 3% among 360,000; Potency, µM (highest dose often 114 µM), hits mostly inhibitors; note: nearly all actives have a fitted effect of over 60% in size
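Kinetic colorimetric format: TGR-catalysed, NADPH-driven DTNB reduction monitored via TNB absorbance. Enzyme dispensed at 20 nM; compound exposure 15 min at room temperature before reaction start.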
AmpC detergent = AmpC beta-lactamase inhibition with detergent present; P00811; AmpC hydrolysis of nitrocefin, absorbance 480 nm, 0.01% Triton; Potency, µM (highest dose often 114 µM), usual class: inhibitors; hit rate 0.041% among 370,000; note: nearly all actives have a fitted effect of over 25% in size
Target sequence (P00811 whole entry, looked up): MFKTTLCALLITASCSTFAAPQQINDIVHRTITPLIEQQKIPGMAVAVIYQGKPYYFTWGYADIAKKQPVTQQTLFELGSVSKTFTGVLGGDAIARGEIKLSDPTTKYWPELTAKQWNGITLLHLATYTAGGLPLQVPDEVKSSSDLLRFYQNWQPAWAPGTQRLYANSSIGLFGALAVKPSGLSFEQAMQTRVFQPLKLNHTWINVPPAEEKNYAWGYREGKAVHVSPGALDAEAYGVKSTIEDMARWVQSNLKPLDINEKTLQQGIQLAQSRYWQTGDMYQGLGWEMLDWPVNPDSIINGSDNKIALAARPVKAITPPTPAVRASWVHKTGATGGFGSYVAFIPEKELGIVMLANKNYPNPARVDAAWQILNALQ
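AmpC (5.3 nM in the dispensed reagent) in 20 mM phosphate pH 7.0 with 0.01% (detergent screen) or 0.0001% Triton X-100 was preincubated with compounds for 15 min at room temperature. Nitrocefin was then added from an 800 uM solution, and hydrolysis was followed at 480 nm.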
AmpC no deterg = blocks E. coli AmpC beta-lactamase in detergent-free assay. P00811. AmpC nitrocefin hydrolysis, absorbance 480 nm, 0.0001% Triton. Potency, µM (highest dose often 57.1 µM), hits mostly inhibitors. hit rate 0.52% among 330,000; note: nearly all actives have a fitted effect of over 20% in size
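AmpC (5.3 nM in the dispensed reagent) in 20 mM phosphate pH 7.0 with 0.01% (detergent screen) or 0.0001% Triton X-100 was preincubated with compounds for 15 min at room temperature. Nitrocefin was then added from an 800 uM solution, and hydrolysis was followed at 480 nm.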
RE007 growth inh = less growth of the S. pombe RE007 Vpr strain; S. pombe RE007 Vpr strain, BacTiter-Glo ATP luminescence, 24 h; Potency, µM (doses to about 92.2 µM), hits mostly inhibitors; hit rate 0.21% among 360,000; active = well fitted falling curve with a large enough effect; inconclusive = small, poorly fitted or top-dose-only effect; inactive = no such curve, though single readings can be large or run the other way; note: nearly all actives have a fitted effect of over 50% in size
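Fission yeast strain RE007, carrying one chromosomally integrated HIV-1 vpr copy, was seeded at OD 0.01 in PMG+AL medium with 23 nL pinned compound. After 24 h at 30 °C and 99% humidity, viability was read by BacTiter-Glo luminescence.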
FBPA Giardia inh = Giardia lamblia aldolase inhibition; A8B2U2; purified Giardia FBPA; Potency, µM (highest dose often 59.6 µM), most hits filed as inhibitors; hit rate 0.71% among 290,000; AID 2451; note: nearly all actives have a fitted effect of over 55% in size
Target sequence (A8B2U2 whole entry, looked up): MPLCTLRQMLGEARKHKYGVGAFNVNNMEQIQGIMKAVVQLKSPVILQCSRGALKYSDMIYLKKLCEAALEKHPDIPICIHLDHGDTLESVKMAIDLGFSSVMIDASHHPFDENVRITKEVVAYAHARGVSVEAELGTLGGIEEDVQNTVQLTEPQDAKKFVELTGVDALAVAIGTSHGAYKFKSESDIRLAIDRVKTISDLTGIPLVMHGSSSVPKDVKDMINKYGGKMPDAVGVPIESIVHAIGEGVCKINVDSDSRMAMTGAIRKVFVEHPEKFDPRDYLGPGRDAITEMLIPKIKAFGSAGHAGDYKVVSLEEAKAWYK
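Giardia FBPA (40 nM reagent) was preincubated 10 min at RT with compound (up to 57.5 uM final), then substrate plus GAPDH/TPI/NAD/arsenate coupling system with diaphorase/resazurin was added; resorufin fluorescence (525/598 nm) was read after 20 min.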
Of the large screens only hits and unclear results are named; the others gave an inactive call. Unless noted, calls come from the whole dose curve; as a rule, active = well fitted curve in the direction sought with a large enough effect; inconclusive = small, poorly fitted or top-dose-only effect, or another doubt; inactive = no such curve, though single readings can be large; an effect the other way counts as inactive or inconclusive.

CC12CN3CC(C)(CN(C1)C3c1ccc(Br)cc1)C2=O (stereo not given)	AmpC detergent inconclusive
O=C(O)CSC1CC(=O)N(c2ccc(Cl)c(Cl)c2)C1=O (stereo not given)	Sm TGR inh 18µM, AmpC detergent inconclusive, RE007 growth inh 11µM
CCOC(=O)C1=C(O)/C(=C\c2cc(C)n(-c3ccc(F)cc3)c2C)N=C1C	Sm TGR inh 14.1µM, AmpC detergent inconclusive, FBPA Giardia inh inconclusive
C[C@]12CC[C@H](O)CC1=CCC1C2CC[C@]2(C)C(=O)[C@H](Br)CC12 (stereo not given in full)	none (no result: Sm TGR inh, AmpC detergent, FBPA Giardia inh)
COc1cccc(N2C(=O)/C(=C/c3ccc(C)o3)C(=O)NC2=S)c1	Sm TGR inh 1.78µM
CSc1nnc([C@@H]2CCCN2C(=O)OC(C)(C)C)o1	none
O=C(Oc1ccc2c(=O)c(Cl)coc2c1)c1ccncc1	Sm TGR inh 8.91µM, AmpC detergent inconclusive
O=C(/C=C/c1ccc(F)cc1)NC(=S)N1CCN(c2ccccn2)CC1	none
Cn1c(Cc2ccccc2)nnc1SCC(=O)N1CCCCC1	none
CCCCNc1cc(N2CCN(C3CCCCC3)CC2)c2noc3c2c1C(=O)c1ccccc1-3	none (no result: AmpC no deterg, RE007 growth inh, FBPA Giardia inh)
C/C(=N\NC(=S)NC(C)C)c1ccco1	Sm TGR inh 3.98µM
CCNC(=S)Nc1cc(OCC)c(NC(=O)c2ccco2)cc1OCC	none
Nc1cc(=O)[nH]c(SCC(=O)N2N=C(c3ccc4ccccc4c3)CC2c2ccccc2)n1 (stereo not given)	none
CCOC(=O)N/N=C1/C[C@@H](O)[C@@H](O)[C@@H]2[C@@H]3C(=O)N(Cc4ccccc4)C(=O)[C@H]3CC[C@@H]12	none (no result: Sm TGR inh, AmpC detergent, AmpC no deterg, RE007 growth inh)
CC1(OC(=O)CCc2ccccc2)C(=O)C=C2C=C(c3ccsc3)OC=C2C1=O (stereo not given)	Sm TGR inh inconclusive, AmpC no deterg 28.2µM (no result: RE007 growth inh)
Cc1cc(NC(=O)c2sc(Nc3ccc(F)c(Cl)c3)nc2N)no1	AmpC no deterg 20µM
COc1cccc(-c2nn(-c3ccc(F)cc3)cc2C(=O)NCC2CCCO2)c1 (stereo not given)	none (no result: FBPA Giardia inh)
Cc1onc(-c2c(F)cccc2Cl)c1C(=O)OCC(=O)NCc1ccco1	Sm TGR inh 18µM
CC(C)c1c(O)cc(-c2ccncc2)n(-c2ccc(Cl)cc2)c1=O	none
CCOC(=O)C(C)n1nc(C)c2sc3ccccc3c2c1=O (stereo not given)	Sm TGR inh 40µM
O=C(NC(=S)Nc1cc(C(F)(F)F)ccc1N1CCOCC1)c1ccco1	Sm TGR inh 11.2µM
CSC(=NC(C)c1ccccc1)NS(=O)(=O)c1cccs1 (stereo not given)	AmpC detergent inconclusive (no result: RE007 growth inh)
O=C(Nc1ccc(CN2CCOCC2)cc1)c1ccc(-c2ccc(Cl)cc2Cl)o1	Sm TGR inh 50µM
Cc1onc(-c2c(F)cccc2Cl)c1C(=O)Nc1cccc(S(=O)(=O)NCc2ccco2)c1	Sm TGR inh 28µM
Cc1ccccc1C(=O)c1cccn1CC(=O)O	AmpC detergent inconclusive
Cc1cccc(CS(=O)(=O)Cc2ccc(C(=O)NCCN3CCCCC3C)o2)c1 (stereo not given)	Sm TGR inh 35.5µM, AmpC detergent inconclusive
Cc1cc(C)c(OCC(=O)OCCNC(=O)c2cccnc2)c(C)c1	Sm TGR inh 35.5µM, AmpC detergent inconclusive
Cc1ccccc1NC(=O)C1CCCN(S(=O)(=O)c2cccc3cccnc23)C1 (stereo not given)	AmpC detergent inconclusive, AmpC no deterg 5µM
O=C(NCCCN1CCCC1=O)c1ccc(NS(=O)(=O)c2ccc(F)cc2)cc1	none (no result: FBPA Giardia inh)
CC(C)CN1CCC(=O)N([C@H](CSc2ccc(Br)cc2)c2ccccc2)CC1	Sm TGR inh 2.8µM
C=CCN1C(=O)NC(=O)/C(=C/c2cc3c4c(c2)CCCN4CCC3)C1=O	Sm TGR inh 8.91µM
O=c1[nH]n(-c2ccc(Cl)cc2)c(=O)c(Cl)c1Cl	Sm TGR inh 7.1µM
COc1cc(Nc2ccc(C)cc2)c([N+](=O)[O-])nc1[N+](=O)[O-]	Sm TGR inh 25µM
Cc1ccc(/C=C/C(=O)Oc2ccc(C#N)cc2)o1	Sm TGR inh 50µM (no result: RE007 growth inh)
CCOc1ccccc1-c1noc(CCC(=O)Nc2cccnc2)n1	none
CCN1CCCC1CNC(=O)CN1C(=O)COc2ccc(C)cc21 (stereo not given)	AmpC no deterg 25µM
CCOc1cccc(N2C(=O)/C(=C/c3ccco3)C(=O)NC2=S)c1	Sm TGR inh inconclusive, AmpC detergent inconclusive
CC(C)c1ccc(NC(=O)CSc2ncnc3c2sc2ccccc23)cc1	none (no result: AmpC no deterg, RE007 growth inh, FBPA Giardia inh)
Cc1oc(S(=O)(=O)N2CCCCC2)cc1NC(=O)Nc1ccc(F)cc1	Sm TGR inh 10µM
COc1cccc(OC)c1OC(=O)/C=C/c1ccc(C)o1	Sm TGR inh 35µM
O=C1NC(=O)N(Cc2ccc(F)cc2)C(=O)/C1=C\c1ccc(N2CCCC2)cc1	Sm TGR inh 1.3µM
CN1CCN(c2cc(N3CCN(C(=O)c4ccco4)CC3)c3c4c(onc24)-c2ccccc2C3=O)CC1	Sm TGR inh 10µM
COc1ccc(-n2cc(CNCCCn3ccnc3)c(-c3ccccc3Cl)n2)cc1	Sm TGR inh inconclusive
C/C=C/C=C/C(=O)OC(C)C(=O)Nc1cc([N+](=O)[O-])ccc1OC (stereo not given)	Sm TGR inh 22.4µM
Cc1ccc(NCC(=O)c2ccc([N+](=O)[O-])cc2)cc1	Sm TGR inh 16µM
C=CCn1c(O)c(CN2CCCCC2)c(C)c(C#N)c1=O	Sm TGR inh 13µM, FBPA Giardia inh inconclusive
COc1ccccc1CNc1ccc(C(=O)O)cc1	AmpC detergent inconclusive
CC(=O)C1C(=O)C=C(c2ccco2)CC1c1ccccc1 (stereo not given)	Sm TGR inh inconclusive, AmpC detergent inconclusive
COc1ccc2c(/C=N/NS(=O)(=O)c3ccc(C)cc3)c[nH]c2c1	Sm TGR inh 14µM
COc1cc2cc(/C=C/C(=O)c3ccco3)c(Cl)nc2cc1OC	Sm TGR inh inconclusive
COc1ccc(C(=O)Nc2ccc3ccccc3n2)c(OC)c1OC	none
CC1(C)CC(=O)C2=C(C1)OC(N)=C(C#N)C2c1ccccc1[N+](=O)[O-] (stereo not given)	Sm TGR inh 22.4µM, FBPA Giardia inh inconclusive
COc1ccc([N+](=O)[O-])cc1NC(=O)C(C)OC(=O)Cc1ccc(OC)c(OC)c1 (stereo not given)	none (no result: Sm TGR inh, AmpC detergent, FBPA Giardia inh)
COc1cc(CC(=O)Nc2ccc3nc(SC)sc3c2)cc(OC)c1OC	AmpC detergent inconclusive
N#Cc1c2ncn(CC(=O)c3ccc(Br)cc3)c(=O)c2c2n1CCC2	none
O=C(CSc1ccc([N+](=O)[O-])cc1)c1ccccc1	none (no result: Sm TGR inh, AmpC detergent, AmpC no deterg, FBPA Giardia inh)
